Inconclusive results are not listed. Activity calls are given as the source filed them. Calls follow the shape of the dose curve; as a rule, active = well fitted cell-killing curve with a large enough effect; inconclusive = small, poorly fitted or top-dose-only effect, or effect the other way; inactive = no such curve, though single readings can be large or run the other way.
Potency is read from the fitted curve at half-maximal effect.

The assay has as its system PA-1. Briefly: Confirmatory qHTS for gynecologic anti-cancer compounds from libraries of approved drugs and bioactive compounds. Also: nearly all actives have a fitted effect of over 55% in size. Conditions: gynecologic cancer cell panel viability, ATPlite luminescence, 48 h; series mostly up to 57.6 µM. Summed up: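 Viability is measured as ATP-dependent luciferase light using ATPlite, read 15 min after reagent addition at room temperature. Compounds, in DMSO, span 57.5 uM down to 0.977 nM over 11 threefold steps for 48 h.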
Background: qHTS replaces the single test concentration by a dilution series.
For `O=c1[nH]c(=O)n([C@H]2C[C@H](O)[C@@H](CO)O2)cc1Br`, the Potency result is “inactive”.
On to `Nc1ccccc1NC(=O)c1ccc(CNc2nccc(-c3cccnc3)n2)cc1`, for which the Potency is 1.09 µM (active).
As for `CC(C)(C)C(=O)OCOP(=O)(COCCn1cnc2c(N)ncnc21)OCOC(=O)C(C)(C)C`, the Potency was 6.85 µM (active).
Turning to `Cc1ccc(C(N)=O)cc1Nc1nccc(-c2cn(C(C)C)c3cnccc23)n1`, the Potency was 1.37 µM (active).
Regarding `CC(C)C[C@H](NC(=O)[C@@H](NC(=O)c1cccc(-c2ccccc2)n1)[C@@H](C)O)B(O)O`, the Potency is 0.0385 µM (active).
For the molecule `COc1cc(N2CCC(N3CCN(C)CC3)CC2)ccc1Nc1ncnc(Nc2ccccc2S(=O)(=O)C(C)C)n1`, the Potency was 9.68 µM (active).
As to `COc1cc(Nc2ncc(F)c(Nc3ccc4c(n3)N(COP(=O)(O)O)C(=O)C(C)(C)O4)n2)cc(OC)c1OC`, the Potency was 9.68 µM (active).
As for `CCN(CC)CCCC(C)Nc1ccnc2cc(Cl)ccc12` (stereo not drawn), the Potency result was “inactive”.
Then `Cc1cc(SCc2sc(-c3ccc(C(F)(F)F)cc3)nc2C)ccc1OCC(=O)O`, with “inactive”.
Turning to `CC1=C(CO)C(=O)O[C@@H]([C@@H](C)[C@H]2CC[C@H]3[C@@H]4C[C@H]5O[C@]56[C@@H](O)C=CC(=O)[C@]6(C)[C@H]4CC[C@]23C)C1`, the Potency was 1.68 µM (active).
Regarding `Cc1nc(N)ncc1-c1nc(N2CCOCC2)c2sc(C(C)(C)O)cc2n1`, the Potency is 6.85 µM (active).
As for `COc1ccc(-c2cc3nccn3c(Nc3ncccc3C(N)=O)n2)cc1OC`, the Potency was 6.11 µM (active).
Take `Cc1nc(NC(=O)N2CCCC2C(N)=O)sc1-c1csc(C(C)(C)C)n1` (stereo not drawn): the Potency is 27.3 µM (active).
